Consider eight molecules from PubChem BioAssay (NCI).

What all share (experiment): NCI-60 one-dose screen, 48 h (100 = growth as untreated, 0 = no growth, -100 = all killed)
Holding throughout (details): 10 µM unless noted

Assay [1] relates to NCI-H23 lung.
The test system of assay [2] is NCI-H226 lung.
The subject of assay [3] is NCI-H322M lung.
Assay [4] has as its system HOP-62 NSCLC.
Assay [5] has as its system NCI-H460 lung.
Assay [6] relates to NCI-H522 lung.
The subject of assay [7] is A549/ATCC NSCLC.
The test system of assay [8] is 786-0 renal.
For assay [9], the system named is COLO 205 colon.
Assay [10] concerns DU-145 prostate.
Assay [11] has as its system K-562 leukemia.
Assay [12] concerns MALME-3M melanoma.
Assay [13] has as its system MDA-MB-231 breast.
For assay [14], the system named is RXF 393 renal.
Assay [15] has as its system SF-268 CNS.
In assay [16] the test system is SF-295 CNS.
The subject of assay [17] is SF-539 CNS.
For assay [18], the system named is UACC-257 melanoma.
Assay [19] relates to M14 melanoma.

The panel holds about 83,000 compounds, 20% with a hit somewhere; the sample as a whole holds those more often.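 Compound tested at a single concentration for 48 hours in 96-well plates; a percent growth value below 10 was scored as active.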 A number with no mark means an inactive call. Calls of active or inactive are those of the source.

For `COc1cc(C2CC(c3ccc(S(=O)(=O)NCCNc4nc(Nc5ccc(F)cc5)nc(N(C)C)n4)cc3)=Nc3c(N)nc(N)nc3N2)cc(OC)c1OC` (configuration not stated), the growth is 93.5% in assay [1]; 91.4% in assay [2]; 86.7% in [3]; 94.3% in assay [4]; 84.5% in [5]; 84.2% in [6]. Besides, the growth was 97.9% in [7]; 75.3% in [8]; 104% in assay [9]; 103% in assay [10]; 47.2% in assay [11]; 84.4% in assay [12]. Moreover, the growth in assay [13] was 43.7%; in [14], 74%; in assay [15], 82.8%; in assay [16], 94%; in assay [17], 86%; in assay [18], 97.9%. Also, the growth in assay [19] was 101%.
Take `Cn1cc(-c2cc3nc(-c4cn(C)c5ncccc45)cc(N)n3n2)c2cc(Cl)ccc21`: the growth in [1] is -66.6% (active); in assay [2], 1.56% (active); in assay [3], -19.8% (active); in assay [4], -94.2% (active); in [5], -70% (active); in assay [6], -85.1% (active). In addition, the growth in assay [7] was -4.13% (active); in [8], -90.4% (active); in assay [9] it was -93.7% (active); in assay [10], -15% (active); in [11], -51.3% (active); in [12], -97.4% (active). Further, the growth in [13] was -96.2% (active); in assay [14], -84.2% (active); in assay [15] it was -45% (active); in assay [16], -81.5% (active); in [17] it was -98.5% (active); in assay [18], -76.5% (active). In assay [19], the growth was -90.8% (active).
Regarding `COc1ccc(/C=C/c2nc3ccccc3c(=O)n2CC(=O)Nc2ccc(Cl)cc2)cc1`, the growth was 60.7% in [1]; 30.4% in [2]; 88.8% in [3]; 8.06% (active) in assay [4]; 22.6% in assay [5]; 64.1% in assay [6]. The growth is 23% in [7]; 27.5% in assay [8]; 74.6% in assay [9]; 65.9% in assay [10]; 66.6% in assay [11]; 76.3% in assay [12]. The growth in assay [13] was 48.8%; in assay [14], 48.5%; in assay [15], 61.4%; in assay [16], 53%; in assay [17] it was -13% (active); in [18], 92.3%. Moreover, in assay [19], the growth is 77.8%.
Regarding `COc1cccc(-c2nc(Nc3ccc(S(N)(=O)=O)cc3)c3ccccc3n2)c1`, the growth in assay [1] was 37.9%; in assay [2], 25.9%; in assay [3], 50.3%; in assay [4], 58.9%; in assay [5], 18.4%; in assay [6], 23.9%. Also, the growth is 27.7% in assay [7]; 5.42% (active) in assay [8]; 27.8% in assay [9]; 29.4% in [10]; 10.3% in assay [11]; 37.9% in assay [12]. In addition, the growth in assay [13] was 13.3%; in [14], 12.5%; in [15], 33.7%; in [16], 2.4% (active); in [17] it was 11.9%; in [18], 68.4%. The growth in assay [19] is 38.7%.
Regarding `COc1ccc(/C=C/c2nc3ccccc3c(=O)n2CC(=O)Nc2ccc(OC)cc2)cc1`, the growth in assay [1] was 53.9%; in assay [2], 61.1%; in assay [3], 83.3%; in assay [4], 51.7%; in assay [5], 50.8%; in [6], 70.3%. Moreover, the growth in assay [7] was 46.9%; in assay [8], -12.7% (active); in assay [9], 87.8%; in assay [10], 77.2%; in [11], 95.3%; in [12], 73.7%. Moreover, the growth in assay [13] is 27.3%; in assay [14], 70.5%; in [15], 71.4%; in assay [16] it was 74.6%; in [17], -18.5% (active); in assay [18], 103%. In assay [19], the growth was 90.3%.
With `COc1ccc2c(c1)c(/C=N/Nc1ccc3ccccc3n1)cn2C`, the growth is 36.4% in [1]; 32.9% in assay [2]; 36.2% in [3]; 38.1% in [4]; -64.8% (active) in assay [5]; 3.83% (active) in assay [6]. Moreover, the growth is 14.9% in [7]; -87% (active) in assay [8]; -82.7% (active) in assay [9]; 36.2% in assay [10]; -40.1% (active) in assay [11]; 12.6% in assay [12]. The growth in [13] is -23.1% (active); in assay [14] it was 33.4%; in assay [15] it was 37.2%; in assay [16] it was -60.4% (active); in assay [17], -36.2% (active); in assay [18], 61.7%. In [19], the growth was -6.98% (active).
As to `Cc1ccc(-c2nc(Nc3ccccc3S(N)(=O)=O)c3ccccc3n2)cc1`, the growth in assay [1] is 68.2%; in assay [2], 59.1%; in [3], 80.2%; in assay [4], 86.8%; in [5], 70.2%; in [6], 81.4%. In addition, the growth in assay [7] was 71%; in assay [8] it was 32.1%; in assay [9] it was 98.7%; in assay [10], 77.6%; in [11] it was 46.1%; in assay [12], 97.7%. Also, the growth was 21.6% in [13]; 51.1% in assay [14]; 70.1% in assay [15]; 94.4% in [16]; -11.9% (active) in assay [17]; 106% in [18]. The growth in assay [19] is 90.3%.
With `O=C(COc1ccc2c(c1)CCCC(=O)N2)NCc1ccccc1`, the growth in assay [1] is 94.5%; in [2], 93.9%; in [3], 112%; in assay [4], 92.5%; in assay [5] it was 104%; in [6], 89.1%. For the same molecule, the growth in [7] is 103%; in [8], 101%; in [9] it was 106%; in assay [10], 113%; in [11], 43.4%; in assay [12] it was 95.6%. The growth in assay [13] was 82.4%; in [14], 93.2%; in assay [15], 97.5%; in assay [16], 90.8%; in [17] it was 87.3%; in assay [18], 98%. The growth in assay [19] was 83%.
